Test results from publication PMC13541613, “GHT-SELEX demonstrates unexpectedly high intrinsic sequence specificity and complex DNA binding of many human transcription factors”.

target: ZNF721 DBD1 (Homo sapiens, UniProt Q8TF20-2 29-461); assay: HT-SELEX; 20 mM HEPES pH 7, 140 mM KCl, 5 mM NaCl, 1 mM K2HPO4, 2 mM MgSO4, 100 uM EGTA, ZnSO4, 0.1% Tween20; room temperature, 1 h; high values mean tight binding; details: protein: ivt; tags: eGFP (N-terminal); dsDNA, one strand shown
How it was run: (§1)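 Tagged transcription factor, expressed in HEK293 lysate or cell-free extract as a full-length protein or DNA-binding-domain fragment, was held on beads. It bound a randomized 40-base DNA library during 1 h at room temperature in low-stringency HEPES/KCl buffer with Tween20. Eluted DNA went through successive PCR cycles and Illumina sequencing of ~3 million 60 bp reads per sample. A higher relative k-mer count in the selected reads denotes tighter binding.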

ZNF721 DBD1, sequence (Q8TF20 17-449): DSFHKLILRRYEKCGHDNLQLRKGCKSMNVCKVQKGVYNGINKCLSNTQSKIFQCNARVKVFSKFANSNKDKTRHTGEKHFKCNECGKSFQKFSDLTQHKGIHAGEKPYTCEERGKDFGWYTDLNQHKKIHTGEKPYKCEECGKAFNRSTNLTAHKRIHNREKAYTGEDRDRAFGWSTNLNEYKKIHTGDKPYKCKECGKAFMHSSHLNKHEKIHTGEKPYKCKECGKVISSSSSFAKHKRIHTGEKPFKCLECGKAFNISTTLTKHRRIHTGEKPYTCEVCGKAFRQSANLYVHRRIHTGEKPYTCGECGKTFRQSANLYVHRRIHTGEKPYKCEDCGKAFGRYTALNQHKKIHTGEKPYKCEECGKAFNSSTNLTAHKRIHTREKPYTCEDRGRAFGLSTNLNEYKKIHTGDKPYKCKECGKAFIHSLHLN

Row | Sequence | binding signal [relative 10-mer count]
1 | CACCCCCCCG | 0.00252
2 | CCCCAACCAC | 0.00665
3 | CCTCCCCCAC | 0.01
4 | AGTGTCTCCA | 0.0423
5 | CCACCCCCTC | 0.00982
6 | CCCACCACGC | 0.00408
7 | CCACCCGCCC | 0.00922
8 | CCTGCCCCCC | 0.00454
9 | CCCCGCGCCC | 0.00482
10 | CCCCCACCAC | 0.0133
11 | CGTCCCACCC | 0.00495
12 | ACAGCGTTAC | 0.00105
13 | CCACCCCACA | 0.00564
14 | AAAAAAGCTG | 0.137
15 | GCCACCCCCA | 0.00326
16 | CCACCCTCCA | 0.00587
17 | CCCCAGCCCC | 0.0083
18 | CTAAAAAAAA | 0.0111
19 | CACGCCCCAC | 0.00326
20 | CGAAAAAAAA | 0.0159

Row | Sequence | binding signal [relative 10-mer count]
21 | AGGGGGTGGG | 0.0107
22 | CACCACCCCC | 0.0117
23 | ACCCCCCTCC | 0.00624
24 | CTTCATACTC | 0.271
25 | AGCGTTTCCA | 0.00252
26 | GTGGGGTGGA | 0.00573
27 | CGCCCCCACC | 0.00945
28 | GCATACCCTA | 0.0231
29 | CCCCCGCTCC | 0.0033
30 | ATCCCACCCC | 0.00573
31 | CCCCCCCACC | 0.0144
32 | CCCTCCCACC | 0.0161
33 | AAGCGTACCC | 0.104
34 | CCCCCACGCC | 0.00688
35 | CCACAAAAAA | 0.00615
36 | TAAAAAAGCA | 0.00816
37 | CCCTCCCCGC | 0.00555
38 | CACCCCCACA | 0.00482
39 | CCGCCACCCC | 0.0102
40 | CACCCCCAAC | 0.00514

target: ZNF721 DBD2 (Homo sapiens, UniProt Q8TF20-2 395-923); assay: as above; details: protein: ivt; tags: eGFP (N-terminal); dsDNA, one strand shown
How it was run: as §1

ZNF721 DBD2, sequence (Q8TF20 383-911): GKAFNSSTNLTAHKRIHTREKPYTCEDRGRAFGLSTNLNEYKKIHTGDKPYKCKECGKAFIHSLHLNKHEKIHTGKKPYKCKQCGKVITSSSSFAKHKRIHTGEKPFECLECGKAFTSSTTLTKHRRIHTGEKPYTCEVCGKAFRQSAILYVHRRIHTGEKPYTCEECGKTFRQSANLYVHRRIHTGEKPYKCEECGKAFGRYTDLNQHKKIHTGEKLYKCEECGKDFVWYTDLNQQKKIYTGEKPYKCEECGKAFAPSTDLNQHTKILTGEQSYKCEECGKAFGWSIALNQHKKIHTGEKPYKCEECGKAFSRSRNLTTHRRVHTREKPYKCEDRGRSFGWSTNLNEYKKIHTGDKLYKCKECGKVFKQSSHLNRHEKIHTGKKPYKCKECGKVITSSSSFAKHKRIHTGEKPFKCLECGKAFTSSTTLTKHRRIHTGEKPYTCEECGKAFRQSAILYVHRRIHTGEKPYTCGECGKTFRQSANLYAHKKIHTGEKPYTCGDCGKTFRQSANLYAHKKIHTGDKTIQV

Row | Sequence | binding signal [relative 10-mer count]
41 | CACCCCCCCG | 0.003
42 | CCCCAACCAC | 0.00515
43 | CCTCCCCCAC | 0.00767
44 | AGTGTCTCCA | 0.282
45 | CCACCCCCTC | 0.00312
46 | CCCACCACGC | 0.00539
47 | CCACCCGCCC | 0.00443
48 | CCTGCCCCCC | 0.00132
49 | CCCCGCGCCC | 0.00228
50 | CCCCCACCAC | 0.00707
51 | CGTCCCACCC | 0.00204
52 | ACAGCGTTAC | 0.207
53 | CCACCCCACA | 0.00791
54 | AAAAAAGCTG | 0.00707
55 | GCCACCCCCA | 0.00216
56 | CCACCCTCCA | 0.00815
57 | CCCCAGCCCC | 0.0018
58 | CTAAAAAAAA | 0.0533
59 | CACGCCCCAC | 0.00455
60 | CGAAAAAAAA | 0.0695

Row | Sequence | binding signal [relative 10-mer count]
61 | AGGGGGTGGG | 0.00467
62 | CACCACCCCC | 0.0024
63 | ACCCCCCTCC | 0.00336
64 | CTTCATACTC | 0.00132
65 | AGCGTTTCCA | 0.459
66 | GTGGGGTGGA | 0.00539
67 | CGCCCCCACC | 0.00515
68 | GCATACCCTA | 0.217
69 | CCCCCGCTCC | 0.00144
70 | ATCCCACCCC | 0.00168
71 | CCCCCCCACC | 0.00791
72 | CCCTCCCACC | 0.00755
73 | AAGCGTACCC | 0.0138
74 | CCCCCACGCC | 0.00419
75 | CCACAAAAAA | 0.0663
76 | TAAAAAAGCA | 0.114
77 | CCCTCCCCGC | 0.00995
78 | CACCCCCACA | 0.00779
79 | CCGCCACCCC | 0.0018
80 | CACCCCCAAC | 0.0114
